Test results published in PubChem BioAssay (NCATS).
Results filed as inconclusive are left out. Activity calls are given as the source filed them. The call rests on the fitted dose curve; in most records, active means well fitted curve in the direction sought with a large enough effect; inconclusive means small, poorly fitted or top-dose-only effect, or another doubt; inactive means no such curve, though single readings can be large; an effect the other way counts as inactive or inconclusive.

Assays:
[1] = tested on: CRL-7250; assay: Cytotoxic Profiling of Annotated Libraries Using Quantitative High-Throughput Screening (AID 1296008); conditions: Five cell lines viability, CellTiter-Glo ATP luminescence, 48-72 h; max response: active compounds read low; further: nearly all actives have a fitted effect of over 60% in size; on max response: on the % scale 0 is the no-effect control and ±100 the full control effect
In short: (§1)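 Cytotoxicity was measured as CellTiter-Glo ATP luminescence, read after 10 min at room temperature. Compound treatment of the cells lasted 48 or 72 hr at 37 degrees Celsius in a qHTS format.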

[2] = tested on: HaCat; assay: as above; conditions: Five cell lines viability, CellTiter-Glo ATP luminescence, 48-72 h; max response: active compounds read low
In short: as §1

[3] = tested on: KB-3-1; assay: as above; conditions: Five cell lines viability, CellTiter-Glo ATP luminescence, 48-72 h; max response: active compounds read low
In short: as §1

[4] = tested on: NIH3T3; assay: as above; conditions: Five cell lines viability, CellTiter-Glo ATP luminescence, 48-72 h; max response: active compounds read low
In short: as §1

[5] = tested on: HACAT; assay: qHTS assay to identify novel small-molecules to repurpose for Merkel cell carcinoma treatment (AID 1296009); conditions: MCC and control cell lines, CellTiter-Glo viability, 72 h; at 44.8 µM (top of the series) unless noted; further: nearly all actives have a fitted effect of over 60% in size
In short: (§2)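 Cell viability measured by CellTiter-Glo following 72 hr compound treatment at 37 degree celsius, with NPC and MIPE libraries tested in 8- and 11-point concentration series.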

[6] = tested on: NIH3T3; assay: as above; conditions: MCC and control cell lines, CellTiter-Glo viability, 72 h; series mostly up to 44.8 µM
In short: as §2

[7] = tested on: C33A; assay: Primary qHTS to identify gynecologic anti-cancer compounds using libraries of approved drugs and bioactive compounds (AID 1345084); conditions: Gynecologic cancer cell panel viability, ATPlite luminescence, 48 h; series mostly up to 57.5 µM; further: on the % scale 0 is the no-effect control and ±100 the full control effect; nearly all actives have a fitted effect of over 55% in size
In short: (§3)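 48 h compound exposure at 37 C, 5% CO2; five-point qHTS. ATPlite luminescence readout of cell ATP.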

[8] = tested on: CAOV3; assay: as above; conditions: Gynecologic cancer cell panel viability, ATPlite luminescence, 48 h; series mostly up to 57.5 µM
In short: as §3

[9] = tested on: CASKI; assay: as above; conditions: Gynecologic cancer cell panel viability, ATPlite luminescence, 48 h; series mostly up to 57.5 µM
In short: as §3

[10] = tested on: Es-2; assay: as above; conditions: Gynecologic cancer cell panel viability, ATPlite luminescence, 48 h; series mostly up to 57.5 µM
In short: as §3

[11] = tested on: HeLa; assay: as above; conditions: Gynecologic cancer cell panel viability, ATPlite luminescence, 48 h; series mostly up to 57.5 µM
In short: as §3

[12] = tested on: Hek293T; assay: as above; conditions: Gynecologic cancer cell panel viability, ATPlite luminescence, 48 h, control line for the selectivity index; series mostly up to 57.5 µM
In short: as §3

[13] = tested on: JEG-3; assay: as above; conditions: Gynecologic cancer cell panel viability, ATPlite luminescence, 48 h; series mostly up to 57.5 µM
In short: as §3

[14] = tested on: OV90; assay: as above; conditions: Gynecologic cancer cell panel viability, ATPlite luminescence, 48 h; series mostly up to 57.5 µM
In short: as §3

[15] = tested on: SKOV3; assay: as above; conditions: Gynecologic cancer cell panel viability, ATPlite luminescence, 48 h; series mostly up to 57.5 µM
In short: as §3

[16] = tested on: PA-1; assay: as above; conditions: Gynecologic cancer cell panel viability, ATPlite luminescence, 48 h; series mostly up to 57.5 µM
In short: as §3

CC(C)(C)c1ccc2c(c1)CC[C@H]2NC(=O)Nc1cccc2[nH]ncc12
inactive: max response [1] -3.64% | outcome [2] | max response [3] -1.56% | outcome [4] | outcome [5] | Potency [6] | Potency [7] | Potency [8] | Potency [9] | Potency [10] | Potency [11] | Potency [12] | Potency [13] | Potency [14] | Potency [15]

COc1ccc2cc(-c3cc(-c4cc(Cl)cc(Cl)c4)nn3C(C)c3ccc(C(=O)NCCC(=O)O)cc3)ccc2c1 (stereo not drawn)
inactive: max response [1] 2.03% | outcome [2] | max response [3] -23.8% | outcome [4] | outcome [5] | Potency [6] | Potency [7] | Potency [8] | Potency [9] | Potency [10] | Potency [11] | Potency [12] | Potency [13] | Potency [14] | Potency [16] | Potency [15]

O=C(Nc1ccn(Cc2ccc(O)cc2C(F)(F)F)n1)c1c(F)cccc1F
inactive: max response [1] -7.76% | outcome [2] | max response [3] -23.9% | outcome [4] | outcome [5] | Potency [6] | Potency [7] | Potency [8] | Potency [9] | Potency [10] | Potency [12] | Potency [13] | Potency [14] | Potency [16] | Potency [15]

COC(=O)/C=C/C=C/C(=O)OC1C=C2COC(=O)C2(O)C2(C)CCCC(C)(C)C12 (stereo not drawn)
inactive: outcome [1] | outcome [2] | max response [3] 4.64% | max response [4] -4.83% | outcome [5] inactive [at 17.4 µM] | Potency [7] | Potency [8] | Potency [9] | Potency [10] | Potency [11] | Potency [12] | Potency [13] | Potency [14] | Potency [16] | Potency [15]

COc1c(CCC(=O)O)cccc1O[C@@H]1O[C@H](CO)[C@@H](O)[C@H](O)[C@H]1O
inactive: outcome [1] | outcome [2] | max response [3] 0.734% | max response [4] 0.319% | outcome [5] | Potency [7] | Potency [8] | Potency [9] | Potency [10] | Potency [11] | Potency [12] | Potency [13] | Potency [14] | Potency [16] | Potency [15]

O=[N+]([O-])c1ccc(Oc2ccc3c(c2)CCC(c2ccccc2)O3)nc1 (stereo not drawn)
inactive: outcome [1] | outcome [2] | max response [3] -24.2% | max response [4] -17% | outcome [5] | Potency [7] | Potency [8] | Potency [9] | Potency [10] | Potency [11] | Potency [12] | Potency [13] | Potency [14] | Potency [16] | Potency [15]

C=C1CC[C@@H](O)[C@]2(C)CC[C@H]3C(=C)C(=O)O[C@@H]3[C@@H]12
inactive: max response [1] -3.82% | outcome [2] | outcome [3] | max response [4] -16.6% | outcome [5] | Potency [7] | Potency [8] | Potency [9] | Potency [10] | Potency [11] | Potency [12] | Potency [13] | Potency [14] | Potency [16] | Potency [15]

COc1cc2nc(N3CCN(C(=O)COc4c(OC)cccc4C(C)C)CC3)nc(N)c2cc1OC
inactive: max response [1] 1.78% | outcome [2] | max response [3] 8.96% | outcome [4] | outcome [5] | Potency [6] | Potency [7] | Potency [9] | Potency [10] | Potency [11] | Potency [12] | Potency [13] | Potency [14] | Potency [16] | Potency [15]

O=c1cc(OCc2ccc(F)cc2)ccn1-c1ccc(OCCN2CCCC2)cc1
inactive: max response [1] -11.7% | outcome [2] | max response [3] -29.6% | max response [4] -16.9% | outcome [5] | Potency [7] | Potency [8] | Potency [9] | Potency [10] | Potency [11] | Potency [12] | Potency [13] | Potency [14] | Potency [16]

CC(C)(C)NC(=O)[C@H]1CC[C@H]2[C@@H]3CC[C@H]4NC(=O)CC[C@]4(C)[C@H]3CC[C@]12C
inactive: max response [1] -10.4% | outcome [2] | max response [3] -6.73% | max response [4] -8.88% | outcome [5] | Potency [7] | Potency [8] | Potency [9] | Potency [10] | Potency [11] | Potency [12] | Potency [13] | Potency [14] | Potency [16] | Potency [15]

CCc1ccc(-c2nc(CSCC(=O)NCCc3ccccc3)c(C)o2)cc1
inactive: max response [1] 2.64% | outcome [2] | max response [3] -10.3% | max response [4] -12.1% | outcome [5] | Potency [7] | Potency [8] | Potency [9] | Potency [10] | Potency [11] | Potency [12] | Potency [13] | Potency [14] | Potency [16]

CCC(C)/C=C(C)/C=C/C1=CC2=C(Cl)C(=O)C(C)(OC(C)=O)C(=O)C2(O)C(OC)O1 (stereo not drawn)
inactive: outcome [1] | outcome [2] | outcome [3] | outcome [4] | outcome [5] inactive [at 17.4 µM] | Potency [6] | Potency [7] | Potency [8] | Potency [9] | Potency [10] | Potency [11] | Potency [13] | Potency [14] | Potency [16] | Potency [15]

CC(C)Nc1nc(Nc2ccccc2)nc(-c2ccccc2)n1
inactive: max response [1] -10.5% | outcome [2] | max response [3] -2.52% | max response [4] -18.6% | outcome [5] | Potency [7] | Potency [8] | Potency [9] | Potency [10] | Potency [11] | Potency [12] | Potency [13] | Potency [14] | Potency [16]

COC(=O)c1ccnc(-c2cc(C(=O)Nc3ccc(C4(N)CC4)cc3)ccn2)c1
inactive: max response [1] -5.77% | outcome [2] | max response [3] -6.68% | max response [4] -5.19% | outcome [5] | Potency [7] | Potency [8] | Potency [9] | Potency [10] | Potency [11] | Potency [12] | Potency [13] | Potency [14] | Potency [16] | Potency [15]
